Hits are enriched below; roughly 10% of the tested compounds scored in any of these assays.
HEK293 tox = kills HEK 293 cells; HEK 293 viability, ATP luminescence (CellTiter-Glo), 48-72 h; Potency, µM (doses to about 115 µM), hits mostly inhibitors; 6.6% of 94,000 active; AID 1345083; also: nearly all actives have a fitted effect of over 60% in size
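qHTS cytotoxicity; HEK 293, 250 cells/well; compound pinned; 48 or 72 hr, 37 degree Celsius, 5% CO2, 95% humidity; CellTiter-Glo, 10 min RT; luminescence (ATP).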
NPR1 antag = antagonists of human natriuretic peptide receptor Npr1; AID 1347048; HEK293 hNpr1 GloSensor cGMP, ANP-stimulated luminescence; Potency, µM (doses to about 46.3 µM), hits mostly inhibitors; P16066; 1.6% of 76,000 active; calls by dose curve; also: nearly all actives have a fitted effect of over 60% in size
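HEK293 cells stably expressing human Npr1 and cGMP GloSensor pGS-40F, loaded 2 h with 2% GloSensor reagent, given compound 30 min at room temperature. Luminescence read before and 20 min after 0.1 nM hNppA.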
GPT2 inh = inhibitors of human GPT2 alanine aminotransferase. Q8TD30. Recombinant GPT2, coupled pyruvate oxidase/HRP Amplex Red fluorescence. Potency, µM (highest dose often 57.7 µM), hits mostly inhibitors. 0.25% of 100,000 active; also: nearly all actives have a fitted effect of over 60% in size
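Inhibition is scored from Amplex Red fluorescence generated when pyruvate oxidase and HRP act on pyruvate released by GPT2. Reactions contain 10ng/uL enzyme, 250uM a-KG and 2mM L-alanine and run 30 min at room temperature.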
NIH3T3 tox = NIH 3T3 cell cytotoxicity; 4.3% of 94,000 active; Potency, µM (series often up to 96.7 µM), hits mostly inhibitors; NIH 3T3 viability, CellTiter-Glo ATP luminescence, 48-72 h; also: nearly all actives have a fitted effect of over 55% in size
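ATP-dependent luminescence (CellTiter-Glo) served as the viability signal for NIH 3T3 cells treated with compound for 48 or 72 hr at 37 °C.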
FLuc inh = inhibitors of firefly (Photinus pyralis) luciferase | purified P. pyralis luciferase, luminescence, biochemical | Potency, µM (titrated, usually from 115 µM), usual class: inhibitors | 2.5% of 76,000 active | AID 1347043; also: nearly all actives have a fitted effect of over 65% in size
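Luminescence read by CCD imaging after purified firefly luciferase (10nM final) was added to substrate buffer holding 10uM D-luciferin and 10uM ATP, pH 7.5, pre-dosed with compound.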
Large screens that a line does not name were inactive; ! = repeats disagree. Unless noted, calls follow the shape of the dose curve; as a rule, active = well fitted curve in the direction sought with a large enough effect; inconclusive = small, poorly fitted or top-dose-only effect, or another doubt; inactive = no such curve, though single readings can be large; an effect the other way counts as inactive or inconclusive.

Cc1nnc2ccc(N3CCC(NC(=O)c4ccc(F)cc4)CC3)nn12	none (no result: NPR1 antag, GPT2 inh, FLuc inh)
Cc1noc2c(N3CCOCC3)cc(-c3cccnc3)nc12	NIH3T3 tox inconclusive
CCc1cccc(NC(=O)[C@@H]2CN(S(=O)(=O)CC)C[C@H]2c2ccncc2)c1	none (no result: NPR1 antag, FLuc inh)
Cc1ccc2nc([C@H]3CCN(Cc4ccccn4)C3)[nH]c2c1	HEK293 tox 50µM, GPT2 inh inconclusive, NIH3T3 tox inconclusive, FLuc inh 40µM
CN(C(=O)[C@@H]1C[C@@H](c2ccc(F)cc2)N(CCOc2ccccc2)C1)c1cccnc1	HEK293 tox inconclusive, NIH3T3 tox inconclusive
O=[S+]1([O-])[C@@H](c2ccccc2)[C@H](COCc2ccccc2)CN1c1ccccc1	NIH3T3 tox inconclusive (no result: NPR1 antag, GPT2 inh, FLuc inh)
Cc1[nH]c2c(c1C(=O)N1CCCC(CCc3ccc(F)cc3)C1)C(=O)CCC2 (stereo not drawn)	HEK293 tox 31.6µM, NPR1 antag inconclusive, NIH3T3 tox inconclusive
COc1ccc(CN2CCn3c(nn(-c4ccc(C(F)(F)F)cc4)c3=O)C2)cc1	none (no result: NPR1 antag, FLuc inh)
CN1CCc2cc(Cl)c(O)cc2[C@@H](c2cccc3c2OCC3)C1	none (no result: HEK293 tox, NPR1 antag, NIH3T3 tox, FLuc inh)
CCNC(=O)Nc1ccc(OCC(=O)NCc2ccc(N3CCOCC3)cc2)nc1	none
O=c1cc(N2CCOCC2)oc2c(Nc3ccccn3)nccc12	NIH3T3 tox inconclusive
O=C(c1ccccc1F)N1CCC(C(=O)N2CCCC(c3nc4ccncc4[nH]3)C2)CC1 (stereo not drawn)	none (no result: NPR1 antag, FLuc inh)
O=C(c1cc(Cl)ccc1Cl)N1CCN(c2cc(-c3cccs3)[nH]n2)CC1	HEK293 tox 45µM, NPR1 antag inconclusive, NIH3T3 tox inconclusive
COc1ccc2nc([C@H]3CCN(Cc4cccc(Cl)c4)C3)[nH]c2c1	HEK293 tox inconclusive, NPR1 antag inconclusive, NIH3T3 tox inconclusive
Cc1nn(-c2ccccc2)c2c1C(C)N(CC1CN(Cc3ccc(F)cc3)C1)C2=O (stereo not drawn)	HEK293 tox inconclusive, NIH3T3 tox 35µM (no result: NPR1 antag, GPT2 inh, FLuc inh)
COc1ccc(C2Cn3cnc(C(=O)N4CCC(C(=O)NCc5ccc(C)cc5)CC4)c3CO2)cc1 (stereo not drawn)	none
CN1CCN(Cc2ccc(CC3CCN(C(=O)c4ccc5cc[nH]c5c4)CC3)cc2)CC1	HEK293 tox inconclusive, NIH3T3 tox 31.6µM (no result: NPR1 antag, FLuc inh)
COCCC1(N(C)C)CCN(C(=O)c2ccncc2)CC1	none (no result: NPR1 antag, FLuc inh)
c1ccc(C2=NOC3(CCN(Cc4c[nH]c5ccccc45)CC3)C2)cc1	HEK293 tox 45µM, NIH3T3 tox inconclusive (no result: NPR1 antag, FLuc inh)
Cc1ccccc1CN1Cc2nc(-c3ccsc3)ccc2OCC1=O	HEK293 tox 89.1µM, NIH3T3 tox inconclusive
OC[C@H]1CCN(Cc2ccc(-c3ccn[nH]3)o2)C[C@H]1O	none
COc1ccc(C(=O)N2CCn3c(nn(-c4ccc([N+](=O)[O-])cc4)c3=O)C2)cc1	HEK293 tox inconclusive, NIH3T3 tox inconclusive
CCn1ccc(C(=O)N2CC(Oc3ccc(-c4nc(-c5ccccc5)no4)cc3)C2)n1	HEK293 tox inconclusive, NIH3T3 tox 40µM, FLuc inh inconclusive
COc1ccc(-c2ccc(C(=O)NCc3ccccc3F)cc2)nn1	HEK293 tox 112µM, NIH3T3 tox inconclusive (no result: NPR1 antag, GPT2 inh, FLuc inh)
CC(C)NC(=O)c1cnc2n[nH]c(-c3ccccc3)c2n1	HEK293 tox inconclusive
Cc1nnc(-c2cc(-c3cccnc3)ccn2)n1C1CCCCC1	NIH3T3 tox 89µM
Cc1ncsc1CN1CCC(N2CC3(CCCCC3)C2c2ccccc2)CC1 (stereo not drawn)	HEK293 tox 44.7µM, NIH3T3 tox inconclusive (no result: NPR1 antag, FLuc inh)
O=C(Cc1ccccc1)NC1CCCc2c1[nH]c1ccccc21 (stereo not drawn)	HEK293 tox inconclusive, NIH3T3 tox 22µM
CC(C)Cc1cnc(-c2ccccc2)[nH]1	HEK293 tox 100µM, NIH3T3 tox inconclusive (no result: NPR1 antag, FLuc inh)
COc1ccccc1-c1cccc(CN2CCCC(C(=O)N3CCN(c4ncccn4)CC3)C2)c1 (stereo not drawn)	HEK293 tox 15.8µM, NIH3T3 tox inconclusive (no result: NPR1 antag, FLuc inh)
O=C(Cc1ccccc1)N1CCCN(c2cc(-c3ccc(Cl)cc3)[nH]n2)CC1	HEK293 tox 39.8µM, NPR1 antag inconclusive, NIH3T3 tox inconclusive
CN1C[C@H](C(=O)Nc2cccc(Cl)c2)C[C@H]1c1cccc(C(F)(F)F)c1	HEK293 tox 35.5µM, NIH3T3 tox 31.6µM
Cc1ccc(C2Cn3cnc(C(=O)N4CCC(C(=O)NCc5ccccc5)CC4)c3CO2)cc1 (stereo not drawn)	HEK293 tox inconclusive, FLuc inh 40µM
COc1ccc(CNC(=O)c2noc(-c3ccc(F)cc3)n2)cc1OC	HEK293 tox inconclusive, NPR1 antag inconclusive
Cc1ccc(C(=O)N[C@H]2CO[C@H]3[C@@H]2OC[C@@H]3n2cc(CC3CCCCC3)nn2)cc1	HEK293 tox inconclusive, NIH3T3 tox 35.5µM
COCCN1C(=O)[C@@H]2C[C@@H](CN2Cc2cccc(OC)c2)Oc2ccccc21	HEK293 tox inconclusive, NIH3T3 tox inconclusive
CC(C(=O)NCC1CCN(Cc2ccc(F)cc2)CC1)C1CCOCC1 (stereo not drawn)	none
COc1ccc(CCN(C)C(=O)CC(c2cccc(F)c2)c2cn(C)c3ccccc23)cc1OC (stereo not drawn)	HEK293 tox 40µM, NIH3T3 tox inconclusive
COc1cccc(NC(=O)CC2CCCN(c3cnn(CC4CC4)c(=O)c3)C2)c1 (stereo not drawn)	HEK293 tox inconclusive, NIH3T3 tox inconclusive
COc1cccc(CN2CCOC3CCN(CCCc4ccccc4)CC3C2=O)c1 (stereo not drawn)	HEK293 tox inconclusive, NIH3T3 tox 79.4µM
CNC(=O)c1cccc(-c2cnc(Nc3cccc(F)c3)c3c2CCO3)c1	HEK293 tox inconclusive, NIH3T3 tox inconclusive, FLuc inh 22µM
c1ccc(-c2nnc3ccc(Nc4ccc(N5CCOCC5)cc4)nn23)nc1	HEK293 tox 63µM, NIH3T3 tox inconclusive, FLuc inh inconclusive
Fc1ccccc1-c1noc(-c2nc(C3CC3)no2)n1	HEK293 tox inconclusive, NPR1 antag inconclusive, FLuc inh 4.5µM
O=C(NCCOc1ccccc1)c1ccc2c(c1)OCCN(CCC(F)(F)F)C2	HEK293 tox inconclusive, GPT2 inh inconclusive, FLuc inh 40µM
CC(C)Oc1ccc(C(=O)N2Cc3cnn(Cc4ccc(F)cc4)c3C2)cc1	HEK293 tox inconclusive, NPR1 antag inconclusive, NIH3T3 tox inconclusive
CC(C)CCN1CCCC2(C1)C(=NC1CCCC1)NC(=O)N2c1cc(F)cc(F)c1 (stereo not drawn)	HEK293 tox inconclusive, NIH3T3 tox 31.6µM (no result: NPR1 antag, FLuc inh)
Fc1cccc(CN2CCO[C@@H](COc3ccccn3)[C@@H]2c2ccccc2)c1	HEK293 tox inconclusive, NIH3T3 tox 35µM (no result: NPR1 antag, FLuc inh)
CN1CCN(c2nc(C(=O)NC(C)(C)C)cs2)CC1	none
CC(C)C1CN(C(=O)c2n[nH]c3c2CCC3)CCC(=O)N1CC1CC1 (stereo not drawn)	none
COc1ccc(OC)c(NC(=O)Cn2cccc2-c2nc(-c3ccc4c(c3)OCO4)no2)c1	HEK293 tox 35µM, NIH3T3 tox inconclusive
CNC(=O)[C@@H](c1ccc(OC)cc1)N1CCC[C@H]1C(=O)NCC1CCCCC1	HEK293 tox inconclusive, NIH3T3 tox 100µM
